# DUSP3 inh: inhibitors of human VHR1 phosphatase (DUSP3); recombinant VHR phosphatase, pNPP absorbance; inhibition, % at 13.3 µM; AID 1654; actives 0.52% (n = 290,000); P51452; in the data active means inhibition above about 50%
# Target sequence (P51452 whole entry, looked up): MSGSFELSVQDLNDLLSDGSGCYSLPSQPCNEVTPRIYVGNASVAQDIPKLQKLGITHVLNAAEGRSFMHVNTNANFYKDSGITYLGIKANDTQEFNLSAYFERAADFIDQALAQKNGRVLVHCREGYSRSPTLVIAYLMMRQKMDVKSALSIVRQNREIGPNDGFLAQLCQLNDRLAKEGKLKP
# Anthrax LF inh2: blocks Bacillus anthracis lethal factor protease | inhibition, % at 10 µM | actives 0.12% (n = 360,000) | multiplex microsphere protease cleavage assay, LF | P15917
# BoNT-A LC inh2: inhibitors of Botulinum neurotoxin A light chain protease; multiplex microsphere protease substrate cleavage, flow cytometry; inhibition, % at 10 µM; actives 0.17% (n = 360,000); AID 588499
# BoNT-F LC inh: blocks Botulinum neurotoxin F light chain protease. Multiplex microsphere protease cleavage assay, flow cytometry. inhibition, % at 10 µM. actives 0.22% (n = 360,000); in the data active means inhibition above about 35%, passing the limit was not always enough; inconclusive means no clear call, values can overlap the other calls
# MazEF act: activators of E. coli MazEF toxin-antitoxin RNase. AID 504720. P0AE70. activation, % at 20 µM. actives 0.32% (n = 350,000). FAM/BHQ RNA-DNA oligo cleavage fluorescence, 5 h; in the data active means activation above about 50%
# Target sequence (P0AE70 whole entry, looked up): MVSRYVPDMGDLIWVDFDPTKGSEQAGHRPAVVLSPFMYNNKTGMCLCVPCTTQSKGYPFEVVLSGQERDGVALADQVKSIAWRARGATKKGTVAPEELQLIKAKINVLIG
# Bead autofluor: counter-screen for toxin protease inhibitors: compound fluorescence; compound autofluorescence counterscreen, microsphere flow cytometry; active compounds read high; fluorescence intensity (no concentration beside the values); actives 3.1% (n = 360,000); AID 624483; in the data active means fluorescence intensity above about 16000; inconclusive means no clear call, values can overlap the other calls
# Hits are given with their value; . = inactive; ? = inconclusive; / = not tested or not shown. Hits are enriched below; roughly 4% of the tested compounds scored in any of these assays. Unless noted, no stated cut-off is given here; in the data, active means inhibition above about 30%; inconclusive means no clear call, values can overlap the other calls; inactive means below that.
SMILES,DUSP3 inh,Anthrax LF inh2,BoNT-A LC inh2,BoNT-F LC inh,MazEF act,Bead autofluor
Clc1cccc(N2CCNCC2)c1Cl,.,.,.,.,.,19873
CC(NS(C)(=O)=O)C(c1cccs1)N1CCN(C)CC1 (stereo not drawn),.,.,.,.,.,16401
Cc1ccc(-c2nnn(CC(=O)N(Cc3ccccc3)C(C(=O)NC(C)(C)C)c3ccncc3)n2)o1 (stereo not drawn),.,.,.,.,.,20840
CCOC(=O)N1CCN(C(=O)Nc2ccc(Cl)cc2)CC1,.,.,.,.,.,.
CCN1CCN(C(=O)C2c3cc(OC)c(OC)cc3C(=O)N(C)C2c2ccc(SC)cc2)CC1 (stereo not drawn),.,.,?,.,.,22280
COc1ccccc1N1CC(C(=O)Nc2nnc(SCc3cccnc3)s2)CC1=O (stereo not drawn),.,.,.,.,.,.
COc1cc2c(cc1OC)C(c1ccc(-c3ccccc3Cl)o1)=NCC2,.,.,.,.,.,20487
CCOC(=O)c1cc(NC(=O)N(CC)CC)c(C)nc1C,.,.,.,.,.,24580
COc1ccc(C(=O)NCCSc2ccccc2)cc1OC,.,.,.,.,.,.
CCOc1ccccc1NC1=NCC(=O)N1Cc1ccc(F)cc1,53.4,.,.,.,.,.
CCNC(=S)NNC(=O)c1cccn(Cc2ccc(Cl)cc2)c1=O,.,.,.,.,.,22835
CSc1nc(C)cc(SCC(=O)Nc2ccccc2)n1,.,.,.,.,.,23915
COc1ccc(S(=O)(=O)NCCOc2ccccc2)cc1C,.,.,.,.,.,.
COc1cccc(-c2nc3n(n2)CCc2ccccc2-3)c1,/,.,.,.,.,.
COc1ccc(S(=O)(=O)N(C)CC(=O)Nc2cccc(C(C)=O)c2)cc1Cl,.,.,.,.,.,18037
CCOC(=O)c1sc(-c2ccc(F)cc2)cc1N,.,.,.,.,.,25606
COc1cc(C(=O)OCC(=O)Nc2ccc(F)cc2F)cc(OC)c1OC,.,.,?,.,.,20961
CC(C)(C)OC(=O)NC(CCCCNC=O)C(=O)O (stereo not drawn),.,.,.,.,.,23419
CCN(CC)CCn1c(=N)n(CCOc2ccccc2)c2ccccc21,.,.,?,.,.,25371
COc1cc2c(cc1OC)CN(CC(=O)Nc1ccc(S(=O)(=O)N(C)C)cc1)CC2,.,.,.,.,.,.
O=C(Nc1ccc(O)cc1)C1CCCN1S(=O)(=O)c1ccc(F)cc1 (stereo not drawn),.,.,.,.,.,.
CC(CN1CCCCC1)OC(=O)/C=C/c1ccccc1 (stereo not drawn),.,.,.,36,.,.
COc1cc(OC)cc(-c2nc3ccccc3s2)c1,.,.,.,.,.,23472
O=C(NCc1ccccc1Cl)C1CCN(S(=O)(=O)c2ccc(N3CCCC3=O)cc2)CC1,.,.,.,.,.,.
Cc1ccc(S(=O)(=O)N2CCN(c3cc4c(cc3[N+](=O)[O-])n(C)c(=O)n4C)CC2)cc1,.,.,.,.,.,.
SMILES,DUSP3 inh,Anthrax LF inh2,BoNT-A LC inh2,BoNT-F LC inh,MazEF act,Bead autofluor
Cc1ccc(CNc2nc3cc(-c4ccccc4)sc3c(=O)n2C)c(C)c1,/,.,.,.,/,.
CN1CCC(O)(c2ccc(Cl)cc2)C(C(=O)c2ccc(Cl)cc2)C1 (stereo not drawn),.,.,.,.,.,.
COc1ccc(C(=O)c2ccsc2N)cc1,.,.,.,.,.,.
O=S(=O)(Nc1ccc2c(c1)nc1n2CCN(Cc2ccccc2)C1)c1ccccc1,.,.,.,.,.,.
Cc1cc2c(o1)CC(C)(C)CC2=O,.,.,.,.,.,.
CN(C)C(CNC(=O)C1CCN(S(=O)(=O)c2ccc(Cl)cc2)CC1)c1ccccc1 (stereo not drawn),.,.,.,.,.,.
CCOC(=O)c1sc(=S)n(-c2ccccc2)c1SC,.,.,.,.,.,21506
O=C(Nc1ccc(CN2CCOCC2)cc1)c1ccc2ccccc2c1,.,.,.,.,.,.
CCc1ccc(C(=O)CSc2nc3ccccc3c(=O)[nH]2)cc1,.,.,.,.,.,21509
CN(CCCC(=O)Nc1ccccc1)S(=O)(=O)c1ccc(Cl)cc1,.,.,.,.,.,.
Cc1cc2nc(-c3cccc(Cl)c3)c(Cc3ccccc3)n2c(C)c1Br,/,.,.,.,/,.
COC(=O)C1C(c2ccccc2)C(C(=O)N2CCOCC2)C1c1ccccc1 (stereo not drawn),.,.,?,.,.,22025
COc1ccc(/C=C2/SC(c3ccc(C)cc3)=NC2=O)cc1OC,.,.,.,.,.,.
CCCCCCO,/,.,.,.,.,.
Cc1ccc(C)c(NC(=O)CCC(=O)OC(C(=O)c2ccccc2)c2ccccc2)c1 (stereo not drawn),.,.,.,.,.,.
CCN(Cc1ccccc1)C(=O)c1cc2cc(OC)c(OC)cc2[nH]1,.,.,.,.,.,.
COc1ccc(N2C(=O)CC(NC3CC3)C2=O)cc1 (stereo not drawn),.,.,.,.,.,.
COc1ccc(NC(=O)C2OC3OC(C)(C)OC3C3OC(C)(C)OC23)cc1 (stereo not drawn),.,.,.,.,.,23845
O=C(CSc1ccccc1)N1CCCC(Nc2ccccc2)C1 (stereo not drawn),.,.,.,.,.,.
C/C(CC1CC(COCCC(C)C)OC1=O)=N\NC(N)=S (stereo not drawn),.,.,.,.,.,20283
O=c1c2cnn(-c3ccccc3)c2nc(-c2ccco2)n1-c1ccccc1,.,.,.,.,.,22323
CC(C)C(=O)NC(C)C(c1cccs1)N1CCN(C)CC1 (stereo not drawn),.,.,.,.,.,23161
CCOc1ccc(N(CC(=O)Nc2ccccc2C(=O)N2CCOCC2)S(=O)(=O)c2ccc(F)cc2)cc1,.,.,.,.,.,.
COc1ccc(CC(=O)Nc2c3c(nn2-c2cccc(Cl)c2)CS(=O)(=O)C3)cc1,.,.,.,.,.,.
CCOC(=O)N1CCC(NC(=O)CN2C(=O)CSc3nc(C)cc(C)c32)CC1,.,.,.,.,/,.
SMILES,DUSP3 inh,Anthrax LF inh2,BoNT-A LC inh2,BoNT-F LC inh,MazEF act,Bead autofluor
CCOc1ccc(CCn2c(-c3ccco3)nc3ccccc3c2=O)cc1OCC,.,.,.,.,.,16599
O=C(O)c1ccccc1OCCOCCOc1ccccc1C(=O)O,.,.,.,.,.,23112
O=C(c1ccccc1Br)N1CCCC(c2nc(-c3cccs3)no2)C1 (stereo not drawn),.,.,.,.,.,.
C#CC(CC)(CC)NC(=O)/C=C/C(=O)O,.,32,.,?,.,?
Cc1c(C(=O)N(C)C)c2ccc(Cl)cc2n1O,.,.,.,.,.,.
Cc1ncoc1C(=O)Nc1ccccc1C(N)=O,.,.,.,.,.,23428
CCOC(=O)C/C(C)=N/NC(=O)Nc1ccccc1,.,.,.,.,.,.

# Screens as filed in PubChem BioAssay.
